In the library only some 1.7% were active in any assay of this set; here they are far more common.
Anesthetic bind = qHTS Assay for Identification of Novel General Anesthetics. Ferritin light chain (Equus caballus), P02791. AID 485281, 2010. Potency, µM (highest dose often 77.5 µM), for inactives: at the top dose activity change, negative = displacement, hits mostly inhibitors. apoferritin/1-aminoanthracene competitive binding, fluorescence. 0.074% of 350,000 active; further: potency means the concentration at half of the fitted maximal effect; on the % scale 0 is the no-effect control and ±100 the full control effect; nearly all actives have a fitted effect of over 20% in size
Target sequence (P02791 2-175 limits assumed): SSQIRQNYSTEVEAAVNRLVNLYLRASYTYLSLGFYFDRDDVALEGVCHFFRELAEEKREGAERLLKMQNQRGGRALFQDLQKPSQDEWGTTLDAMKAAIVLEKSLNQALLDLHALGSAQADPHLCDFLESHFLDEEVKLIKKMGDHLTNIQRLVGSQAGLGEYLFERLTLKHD
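Probe: 1-aminoanthracene (50% saturated, PBS). Protein: horse-spleen apoferritin, 10 uM. Incubation: 10 min, room temperature. Detection: 380 nm excitation, 535 nm emission. Analysis: normalized response, four-parameter Hill.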
TrxR1 inh-1 = qHTS Assay for Inhibitors of Mammalian Selenoprotein Thioredoxin Reductase 1 (TrxR1): qHTS. Thioredoxin reductase 1, cytoplasmic (Rattus norvegicus), O89049. 1% of 390,000 active. AID 588453, 2011. Potency, µM (series often up to 114 µM), inactives show at the highest dose activity change, negative = inhibition, most hits filed as inhibitors. recombinant rTrxR1, NADPH fluorescence consumption, selenite substrate; further: potency means the concentration at half of the fitted maximal effect; on the % scale 0 is the no-effect control and ±100 the full control effect; nearly all actives have a fitted effect of over 65% in size
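Rat TrxR1 (90 nM in the dispensed reagent) was pre-reduced with 400 uM NADPH for 5 min at room temperature, then incubated with compound for 15 min. After 400 uM selenite was added, NADPH fluorescence (Ex 340/Em 450 nm) was followed for 8 min.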
TrxR1 substrate = qHTS Assay for Substrates of Mammalian Selenoprotein Thioredoxin Reductase 1 (TrxR1): qHTS. Potency, µM (series often up to 114 µM), for the others: at the highest dose activity change, negative = substrate turnover. 0.01% of 390,000 active. purified TrxR1 substrate turnover, NADPH consumption readout. Thioredoxin reductase 1, cytoplasmic (Rattus norvegicus), O89049; further: potency means the concentration at half of the fitted maximal effect; on the % scale 0 is the no-effect control and ±100 the full control effect; nearly all actives have a fitted effect of over 50% in size
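Rat TrxR1, dispensed at 90 nM, was prereduced with 400 uM NADPH (final) for 5 min at ~22 deg C, then incubated with compound 15 min before 400 uM selenite. A first-read NADPH fluorescence drop versus no-compound background flagged substrates.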
GRP78 ERSR act = qHTS for Inducers of the Endoplasmic Reticulum Stress Response (ERSR) in Human Glioma: qHTS; AID 602332, 2012; U87-MG GRP78 promoter luciferase reporter, 16 h; 0.02% of 420,000 active; Potency, µM, for the others: at the highest dose activation, hits mostly activators; further: potency means the concentration at half of the fitted maximal effect; series mostly up to about 76 µM; % of control where 0% means no effect; nearly all actives have a fitted effect of over 35% in size
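Stably transfected U87-MG human glioma cells carrying a GRP78-based luminescent sensor were seeded at 1000 cells/well, pin-dosed with compounds and incubated 16 h. Luciferase reagent was then added, and end-point luminescence was read after 10 min at room temperature.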
IDH1 R132H inh = qHTS for Inhibitors of mutant isocitrate dehydrogenase 1 (IDH1): qHTS; 0.093% of 390,000 active; Isocitrate dehydrogenase [NADP] cytoplasmic (Homo sapiens), O75874; Potency, µM (titrated, usually from 76.6 µM), without a hit: top-dose activity change, negative = inhibition, usual class: inhibitors; IDH1-R132H enzyme, NADPH consumption, diaphorase/resazurin fluorescence; AID 602179, 2012; further: potency means the concentration at half of the fitted maximal effect; on the % scale 0 is the no-effect control and ±100 the full control effect; nearly all actives have a fitted effect of over 65% in size
Target sequence (O75874 whole entry R132H, stated change not applied): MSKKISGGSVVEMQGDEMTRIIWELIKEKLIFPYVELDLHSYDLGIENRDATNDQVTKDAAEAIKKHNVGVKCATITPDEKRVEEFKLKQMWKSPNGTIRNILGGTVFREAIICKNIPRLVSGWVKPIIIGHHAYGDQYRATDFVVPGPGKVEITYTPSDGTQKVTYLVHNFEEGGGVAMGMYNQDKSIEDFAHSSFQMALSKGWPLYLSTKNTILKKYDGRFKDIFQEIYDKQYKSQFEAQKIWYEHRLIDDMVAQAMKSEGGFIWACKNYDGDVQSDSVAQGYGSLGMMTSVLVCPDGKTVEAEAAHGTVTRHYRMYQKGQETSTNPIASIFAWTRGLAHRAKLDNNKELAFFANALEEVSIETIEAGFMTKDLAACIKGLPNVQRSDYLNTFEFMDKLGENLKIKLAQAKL
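IDH1-R132H (0.5 ug/mL dispensed) in pH 7.5 Tris buffer was preincubated 30 min with compound, then given a substrate mix of 0.016 mM NADPH and 2 mM alpha-KG for 80 min at room temperature; remaining NADPH was read by diaphorase/resazurin fluorescence.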
12-LOX inh = Primary qHTS assay for inhibitors of human arachidonate 12S-lipoxygenase (ALOX12): Round 2; Polyunsaturated fatty acid lipoxygenase ALOX12 (Homo sapiens), P18054; purified 12hLO, xylenol orange hydroperoxide absorbance; Potency, µM (top dose mostly 108 µM), for the others: top-dose activity change, negative = inhibition, hits mostly inhibitors; 1.1% of 580,000 active; AID 1671190, 2021; further: potency means the concentration at half of the fitted maximal effect; on the % scale 0 is the no-effect control and ±100 the full control effect
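Purified human 12hLO (150 nM final) in 25 mM Hepes, 0.01% Triton X-100, pH 7.0 was preincubated 15 min at room temperature with compound. Then 40 uM arachidonic acid was added, 30 min. Hydroperoxide was read by Fe-XO absorbance ratio 573/405 nm.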
TRb-SRC2 inh = Protein Interaction Secondary Assay for Inhibitors of the Interaction of Thyroid Hormone Receptor and Steroid Receptor Coregulator 2, Alpha Screen; 50% of 30 active; AID 2444, 2010; shares compounds with TrxR1 inh-1; Potency, µM; AlphaScreen TRb LBD-SRC2 peptide binding, luminescence; calls by dose curve
HepG2 viability = Cell Viability Secondary Assay for Inhibitors of the Interaction of Thyroid Hormone Receptor and Steroid Receptor Coregulator 2. shares compounds with TrxR1 inh-1. HepG2 viability, ATP luminescence (CellTiter-Glo), 72 h. Potency, µM. 50% of 40 active. AID 2447, 2010; calls by dose curve
AR-SRC2 inh = Androgen Receptor Selectivity Assay for Inhibitors of the Interaction of Thyroid Hormone Receptor and Steroid Receptor Coregulator 2; shares compounds with TrxR1 inh-1; 25 tested, under 10 active; AR-LBD Tx-SRC2-3 fluorescence polarization, 3 h; calls only; call rule not given here
PPARg-DRIP2 inh = PPAR gamma Selectivity Assay For Inhibitors of the Interaction of Thyroid Hormone Receptor and Steroid Receptor Coregulator 2; shares compounds with TrxR1 inh-1; PPARg LBD / Texas Red DRIP-2 peptide, fluorescence polarization, 3 h; Potency, µM; 25 tested, under 10 active; calls by dose curve
VDR SRC2 FP = Vitamin D Receptor Selectivity Assay for Inhibitors of the Interaction of Thyroid Hormone Receptor and Steroid Receptor Coregulator 2 | VDR LBD/SRC2-3 peptide, fluorescence polarization, 3 h | shares compounds with TrxR1 inh-1 | Potency, µM | 25 tested, under 10 active | AID 2455, 2010; calls by dose curve
GR inh = qHTS Assay for Inhibitors of Mammalian Selenoprotein Thioredoxin Reductase 1 (TrxR1): Counterassay in Glutathione Reductase (GR). shares compounds with TrxR1 inh-1. activity change, negative = inhibition, % at 57.1 µM. 55 tested, under 10 active. AID 652020, 2013. purified GR, DTNB reduction absorbance 405 nm kinetic
TrxR1 inh-2 = qHTS Assay for Inhibitors of Mammalian Selenoprotein Thioredoxin Reductase 1 (TrxR1): Hit Validation in Primary Screen; shares compounds with TrxR1 inh-1; recombinant TrxR1, NADPH fluorescence consumption, selenite substrate; Potency, µM, most hits filed as inhibitors; 50% of 55 active; AID 652023, 2013
TrxR1 insulin MOA = qHTS Assay for Inhibitors of Mammalian Selenoprotein Thioredoxin Reductase 1 (TrxR1): Insulin MOA Assay. 20% of 55 active. TrxR1 Trx-coupled insulin reduction, NADPH absorbance 340 nm. Potency, µM. shares compounds with TrxR1 inh-1. AID 652037, 2013;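 active means compounds with a measured potency under 100 micromolar; inconclusive means filed, but no rule given; inactive means potency at or above that, or unmeasurable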
TrxR1 inh-3 = qHTS Assay for Inhibitors of Mammalian Selenoprotein Thioredoxin Reductase 1 (TrxR1): DTNB Assay | shares compounds with TrxR1 inh-1 | purified TrxR1, DTNB reduction, A412 | Potency, µM | 90% of 55 active | AID 652256, 2013;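 active means a half-inhibiting concentration could be measured and was below 100 µM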
Starred values were filed as active, the others as inactive; i = inactive; u = inconclusive; x = not tested or not shown; [ ] = remark or other dose. Unless noted, the call rests on the fitted dose curve; in most records, active means well fitted curve in the direction sought with a large enough effect; inconclusive means small, poorly fitted or top-dose-only effect, or another doubt; inactive means no such curve, though single readings can be large; an effect the other way counts as inactive or inconclusive.

SMILES | Anesthetic bind | TrxR1 inh-1 | TrxR1 substrate | GRP78 ERSR act | IDH1 R132H inh | 12-LOX inh | TRb-SRC2 inh | HepG2 viability | AR-SRC2 inh | PPARg-DRIP2 inh | VDR SRC2 FP | others
COC(C/C=C\[C@@H](O)[C@@H](C)OCc1ccccc1)OC | x | 14% | 6%[57.1 µM] | -3% | 3% | -3% | x | x | x | x | x
Fc1ccc(/C=C2\CCCC3=C2Nc2ncnn2C3c2ccc(F)cc2)cc1 (centres undefined) | u | 0.71µM* | 1%[57.1 µM] | -14% | -3% | 80% | x | x | x | x | x | GR inh=-16;TrxR1 inh-2=3*;TrxR1 insulin MOA=i;TrxR1 inh-3=0.25µM*
Cc1ccc(CNC(=O)C2(C)CN(S(C)(=O)=O)CC(=O)N2c2cc(C)ccc2C)cc1 (centres undefined) | x | x | x | x | x | 6% | x | x | x | x | x
O=C(COC(=O)c1cccc([N+](=O)[O-])c1Cl)NC1C2CC3CC(C2)CC1C3 (centres undefined) | x | x | x | x | x | x | 44µM* | i | i | i | i
O=C(COC(=O)c1ccc(Cl)c([N+](=O)[O-])c1)NC1C2CC3CC(C2)CC1C3 (centres undefined) | x | x | x | x | x | x | i | i | i | i | i

Screening data (PubChem)
